Screens from PubChem.
This is one part of a sample in which hits are shown more often than they occur.
NS1 inh: inhibitors of influenza NS1 protein function | Potency, µM (series often up to 46.1 µM) | 270,000 compounds, 0.4% hits; calls by dose curve; also: actives are rising curves; nearly all actives have a fitted effect of over 50% in size
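A cell-based growth assay was used: compounds that relieve NS1-induced slow growth of budding yeast raise OD600. Assay medium was yeast nitrogen base with ammonium sulphate and -URA supplement, pH 6.0, with 2% galactose.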
Shiga toxin inh: Shiga toxin inhibition | Vero cells, Shiga toxin protein synthesis inhibition reporter | inhibition, % at 38.7 µM | 290,000 compounds, 9.2% hits; in the data active = inhibition mostly above about 28%, no sharp cut-off; inactive = mostly below about 43%
AmpC inh no detg: blocks E. coli AmpC beta-lactamase in detergent-free assay. P00811. AmpC nitrocefin hydrolysis, absorbance 480 nm, 0.0001% Triton. Potency, µM (titrated, usually from 57.1 µM), actives largely listed as inhibitors. 330,000 compounds, 0.52% hits; also: nearly all actives have a fitted effect of over 20% in size
Target sequence (P00811 whole entry, looked up): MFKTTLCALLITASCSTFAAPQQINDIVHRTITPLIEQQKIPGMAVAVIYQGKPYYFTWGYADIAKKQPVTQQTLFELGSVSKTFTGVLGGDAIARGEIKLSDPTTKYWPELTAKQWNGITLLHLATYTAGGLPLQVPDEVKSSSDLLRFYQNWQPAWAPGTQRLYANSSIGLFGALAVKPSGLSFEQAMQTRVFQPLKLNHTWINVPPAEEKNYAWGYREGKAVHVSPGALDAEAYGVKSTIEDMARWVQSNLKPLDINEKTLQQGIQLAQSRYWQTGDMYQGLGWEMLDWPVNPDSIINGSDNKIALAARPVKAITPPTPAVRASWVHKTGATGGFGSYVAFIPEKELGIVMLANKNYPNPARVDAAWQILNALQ
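AmpC (5.3 nM in the dispensed reagent) in 20 mM phosphate pH 7.0 with 0.01% (detergent screen) or 0.0001% Triton X-100 was preincubated with compounds for 15 min at room temperature. Nitrocefin was then added from an 800 uM solution, and hydrolysis was followed at 480 nm.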
Cycloheximide cs: counter-screen for Shiga toxin inhibitors: cycloheximide protein synthesis inhibition | cell reporter, cycloheximide protein synthesis inhibition counterscreen | 300,000 compounds, 12% hits | AID 2314 | max response, %; in the data active = max response mostly above about 13%, no sharp cut-off; inactive = mostly below about 14%; also: read at 38.3 µM for the half of the compounds with a filed dose
AmpC detergent: inhibitors of E. coli AmpC beta-lactamase with detergent. Potency, µM (series often up to 114 µM), usual class: inhibitors. 370,000 compounds, 0.041% hits. AID 485294. AmpC hydrolysis of nitrocefin, absorbance 480 nm, 0.01% Triton; also: nearly all actives have a fitted effect of over 25% in size
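20 mM phosphate pH 7.0 + 0.01% (detergent screen) or 0.0001% Triton X-100; 5.3 nM AmpC reagent; cpd preinc 15 min RT; nitrocefin (800 uM stock) to start; A480 q20 s × 4 min; Activity was normalised to no-enzyme and no-compound control wells.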
Hits are given with their value; . = inactive; ? = inconclusive; / = no result given. Unless noted, calls follow the shape of the dose curve; as a rule, active = well fitted curve in the direction sought with a large enough effect; inconclusive = small, poorly fitted or top-dose-only effect, or another doubt; inactive = no such curve, though single readings can be large; an effect the other way counts as inactive or inconclusive.

SMILES	NS1 inh	Shiga toxin inh	AmpC inh no detg	Cycloheximide cs	AmpC detergent
COc1cc(/C=C/C(=O)c2c(O)cc(C)oc2=O)cc(OC)c1O	.	.	.	.	.
O=C(N/N=C/c1c(O)n(-c2ccccc2Cl)c(=O)c2ccccc12)c1cccnc1	/	.	.	.	.
Clc1cccc(CSc2ccc(-c3ccco3)nn2)c1	/	61.1	.	31.2	.
COc1ccccc1-c1noc(-c2ccccc2C(=O)Nc2ccccc2)n1	.	.	.	.	?
O=C1NCC(COc2ccc([N+](=O)[O-])cc2)O1 (stereo unspecified)	.	.	.	.	.
FC(F)(F)c1cccc(N2CCNCC2)c1	/	.	.	.	.
CCOc1ccc(CNC(=S)NCc2ccc(OCC)cc2)cc1	.	.	.	11	.
COc1cc(C2C(=O)N(C3CCCCC3)CC(=O)N2CCC2=CCCCC2)ccc1OC(C)C (stereo unspecified)	/	/	/	/	.
C/C(=N\NC(=O)c1ccc(-n2cnnn2)cc1)c1ccc(C)cc1	/	/	.	/	?
CCc1ccc2oc(C(=O)Nc3ccccc3OC)cc(=O)c2c1	/	/	/	/	.
CC1CCN(C2=C(NS(=O)(=O)c3ccc(Cl)cc3)C(=O)c3ccccc3C2=O)CC1	.	85	?	22	.
COc1cc(-c2nnc(CSc3nnc(Nc4ccc(Oc5ccccc5)cc4)s3)o2)cc(OC)c1OC	.	.	.	15.1	.
COc1ccc(-c2cc(-c3ccc(C)cc3)n[nH]2)c(O)c1	.	94	.	44	.
C=CCc1c(C)nc(-c2ccccc2)nc1N/N=C/c1ccncc1	/	.	.	23	?
Cc1cc(C)c2c(C)c(C(=O)NCc3ccncc3)oc2c1	.	.	.	.	.
CCOC(=O)c1c(C)[nH]c(C)c1S(=O)(=O)NCC(=O)Nc1ccc(CC)cc1	/	/	/	/	.
CCCC(=O)NC(=S)Nc1ccc(N2CCOCC2)c(Cl)c1	.	43.6	.	19.0	.
COc1ccc(/C=C/C(=O)Nc2ccc3nc4c(c(Nc5ccc(OC)c(OC)c5)c3c2)CCCC4)cc1	/	/	/	/	.
O=[N+]([O-])c1ccc(OCc2cnc(Cl)s2)cc1	.	.	.	32	.
N#Cc1c(NC(=O)c2ccccc2)sc2c1CCC2	.	196.3	.	45.7	.
CC(C)(C)CC(=O)Nc1nnc(SCC(=O)N2CCCCC2)s1	.	.	.	.	?
c1ccc(OCCSc2nnnn2-c2ccccc2)cc1	.	55	.	60	.
CCCOc1ccc2cc(-c3ccccn3)c(=O)oc2c1	.	.	.	39	.
Cc1cccc(Nc2ncnc(N)n2)c1	.	.	.	.	.
N/C(=N\OC(=O)c1ccccc1)c1ccncc1	.	87	.	46	.
SMILES	NS1 inh	Shiga toxin inh	AmpC inh no detg	Cycloheximide cs	AmpC detergent
CC(=O)Nc1sc2c(c1C#N)CCC(C)C2 (stereo unspecified)	.	37.8	.	.	.
CC1(C)CC(=O)C(C=Nc2ccccc2)=C(O)C1	.	.	.	26	.
CNc1nc2c(c(=O)n(C)c(=O)n2C)n1CC(O)COc1ccc(OC)cc1 (stereo unspecified)	/	/	/	/	.
COc1cc(OC)cc(C(=O)OCC(=O)c2cc(C)n(CC3CCCO3)c2C)c1 (stereo unspecified)	/	/	.	/	.
Cc1ccc(/C=C/C(=O)Nc2ccccc2C(N)=O)cc1	.	63	.	46	.
CCOc1ccc(-n2nc3ccc(NC(=O)c4ccc(C)cc4C)cc3n2)cc1	/	/	/	/	.
O=C(N/N=C/c1cccc(Oc2ccccc2)c1)c1cc[n+]([O-])cc1	/	.	.	.	.
COc1ccc(C(=O)N/N=C/c2sc(=O)n(Cc3cccc(C(=O)O)c3)c2Cl)cc1	.	.	.	.	.
NS(=O)(=O)C[C-]1C=C[CH]([Sb-]([Cl])([Cl])([Cl])([Cl])[Cl])C=C1.c1ccncc1 (stereo unspecified)	.	/	/	/	/
C#CCN1C(=O)S/C(=C\c2ccc(-c3ccc(C(=O)O)cc3C)o2)C1=O	.	42	.	39	.
Cn1cnnc1SCCC(=O)Nc1ccc(Cl)cc1	.	.	.	.	.
COc1cc(/C=C(/C#N)c2ccc(F)cc2)ccc1Oc1ccc([N+](=O)[O-])cn1	.	.	28µM	.	.
Cc1nc(N)nc(-c2ccccc2O)n1	.	.	.	24	.
O=C(NCc1cccs1)c1ccc2ccccc2n1	/	.	.	32.0	.
CN(c1ccccc1)S(=O)(=O)c1ccc(C(=O)Nc2ncccc2O)cc1	/	/	.	/	.
CC(=O)c1ccc(NC(=O)Cc2ccsc2)cc1	.	69	.	30	.
O=C(CNC(=O)c1cccnc1)N/N=C/c1ccc(O)cc1O	.	.	.	13	.
CCc1nnc(NC(=O)Cc2c[nH]c3ccccc23)s1	/	.	.	.	.
COc1ccccc1-c1noc(-c2cccs2)n1	.	111	.	44	?
COc1ccc2nc3ccccc3nc2c1N	.	158.9	.	48.9	.
O=C(NCc1ccc2c(c1)OCO2)C(C(=O)c1ccccc1)n1cc(Cl)ccc1=O (stereo unspecified)	.	.	.	.	?
COc1ccc(Cc2nc(-c3ccc(Cl)cc3)no2)cc1	.	49.2	.	21.2	.
Cc1ccc2nc(NC(=O)C3CCN(S(=O)(=O)c4cccc5nsnc45)CC3)sc2c1	.	.	.	.	.
O=C(N/N=C\c1cccnc1)c1ccc(Cl)cc1Cl	.	54	.	31	.
CCn1c(SCc2nnc(-c3ccccc3)o2)nc2c1c(=O)n(C)c(=O)n2C	.	.	.	.	.
SMILES	NS1 inh	Shiga toxin inh	AmpC inh no detg	Cycloheximide cs	AmpC detergent
O=C(CSc1nc2ccccc2n1CCc1ccccc1)N1CCOCC1	.	.	.	.	.
S=c1[nH]nc(-c2cc(-c3ccccc3)n[nH]2)n1/N=C/c1ccccc1	.	.	.	.	.
CC1=NN(c2ccccc2)C(=O)/C1=C/c1ccc[nH]1	.	78	.	21	.
COCc1c(C(=O)Nc2ccc(Cl)cc2F)oc2ccccc12	/	185.4	.	29.3	.
CCCOC(=O)c1ccc(NC(=O)Cc2cccs2)cc1	.	51	.	35	.
COC(=O)CCC(=O)COc1ccccc1C#N	.	62.2	.	26.6	.
O=C(CC(c1ccccc1)c1ccccc1)Nc1ccc(Cl)cn1	.	.	.	.	.
Cc1cccc(NC(=O)c2c(NC(=O)c3ccccc3)sc3c2CCCC3)c1	/	.	/	.	.
CCOc1cc2c(cc1OCC)CN(C(=O)c1cccc(S(=O)(=O)N3CCCC3)c1)CC2	/	/	.	/	.
COc1ccc(-c2cc3nc4n(c(=O)c3s2)CCC4)cc1	.	90.5	.	33.0	.
Cc1ccc(NC(=O)COc2ccc(N(C)C(=O)C(C)(C)C)cc2)cc1S(=O)(=O)N1CCCCC1	/	/	.	/	/
CCOc1ccc(-c2cc(C(=O)NCc3ccc(OCC)c(OC)c3)[nH]n2)cc1	/	/	/	/	.
CCOc1ccc(-n2c(C)c(C(C)=O)c3cc(OCC(N)=O)ccc32)cc1	.	.	.	.	.
Cc1ccccc1CCN1CCCC(CN(C)C(=O)C(=O)c2ccco2)C1 (stereo unspecified)	.	.	.	17.6	.
COc1ccc(C(=O)N2CCC(C(=O)Nc3ccc(Cl)cc3)CC2)cc1	/	/	/	/	.
CNC(=O)COC(=O)c1ccc(-c2nc3ccccc3s2)s1	.	53.0	.	29.1	.
Clc1ccc(C2=NN=C3COc4ccccc4N3C2)cc1	.	.	.	.	.
Cc1cc(NC(=O)COC(=O)c2ccccc2Cl)no1	/	/	.	/	/
